# Experimental data published in PubChem BioAssay AID2113 (National Center for Advancing Translational Sciences (NCATS), 2009).
# Values joined by “and” are separate entries in the source; they are usually repeats but may differ in a detail not shown here. Equal entries are not always repeated. Records with an inconclusive call do not appear. Active and inactive are the calls of the source. Calls follow the shape of the dose curve; as a rule, active = well fitted curve in either direction with a large enough effect; inconclusive = small, poorly fitted or top-dose-only effect; inactive = no such curve, though single readings can be large or run the other way.
# Target: Lysosomal alpha-glucosidase (Homo sapiens) (UniProt P10253)
# Assay: Confirmation of Inhibitors and Activators of Human alpha-Glucosidase From Spleen Homogenate; as to activity change, both directions: 0% is about no effect
# Settings: alpha-glucosidase enzyme activity; series mostly up to 60.5 µM; activity change, both directions: at the top concentration
# From the text: NIH Chemical Genomics Center [NCGC]
# NIH Molecular Libraries Probe Production centers Network [MLPCN]
# Assay Submitter (PI): Wei Zheng
# Alpha-glucosidase is responsible for hydrolysis of terminal, non-reducing 1,4-linked alpha-D-glucose residues with release of alpha-D-glucose. It is a lysosomal hydrolase that is required for the degradation of a small percentage (1-3%) of cellular glycogen in human. Deficiency of this enzyme results in glycogen-storage disease type II (GSDII), also referred to as Pompe disease, an autosomal recessive disorder. Structurally normal glycogen is accumulated in lysosomes and cytoplasm in affected patients, primarily in muscle tissues. Excessive glycogen storage within lysosomes may interrupt normal functioning of other organelles and leads to cellular injury. In turn, this leads to enlargement and dysfunction of the entire organ involved (eg, cardiomyopathy and muscle weakness).
# It has reported that the improper folding and trafficking of alpha-glucosidase resultinged from the genetic mutations may account for a significant number of Pomrope patients. […] We optimized this alpha-glucosidase assay in 1536-well plate format for identifying the novel small molecule inhibitors with the structures other than the sugar analogs in order to develop the new pharmacological chaperones. In particular, this assay is directed towards discovering compounds active in a more natural setting, tissue homogenate, that may have been missed by screens of the purified enzyme under more stringent conditions. This assay attempted to confirm hits from the primary screening.
# NCGC Assay Protocol Summary:
# This is a fluorogenic enzyme assay with 4-methylumbelliferyl-alpha-D-glucopyranoside as the substrate and human spleen homogenate containing alpha-glucosidase as the enzyme preparation. Upon hydrolysis of this fluorogenic substrate, the resulting product, 4-methylumbelliferone (which excites at 365 nm and emits at 440 nm) can be detected by a fluorescence plate reader. Data were normalized to the controls for basal activity (without enzyme) and 100% activity (with enzyme). The AC50 values were determined from concentration-response data modeled with the standard Hill equation.
# Assay buffer: 50 mM citric acid (titrated with potassium phosphate to pH 5.0), 0.01% Tween-20 (pH 5.0 is an optimal condition for this enzyme assay)
# 1536-well assay protocol for the alpha-glucosidase from human spleen homogenate:
# (1) Add 2 ul/well spleen homogenate (1 ug)
# (2) Add 23 nL compounds in DMSO solution. The final titration was 0.5 nM to 58 uM.
# (3) Add 2 ul of substrate (1 mM final)
# (4) Incubate at 37 C for 40 min
# (5) Add 2 ul stop solution (1M NaOH and 1M Glycine mixture, pH 10)
# (6) Detect the assay plate in a ViewLux plate reader (PerkinElmer) with Ex=365 nm and Em=440nm.
# Keywords: Alpha-glucosidase, Pompe Disease, pharmacological chaperone, chaperone therapy, high throughput screening, alpha-glucosidase inhibitor, MLSMR, MLSCN, NIH Roadmap, qHTS and NCGC
# Potency is read from the fitted curve at half-maximal effect.
SMILES,"activity change, both directions",Potency
Cc1sc(-c2cc3cc(Br)ccc3oc2=O)nc1-c1ccccc1,12.3% (inactive),–
O=C1Cc2cc(S(=O)(=O)N3CCN(c4ccc([N+](=O)[O-])cc4)CC3)ccc2N1,–,3.66 µM [inhibitor] (active)
CC(=O)c1ccc(N2CCN(S(=O)(=O)c3cc4c(cc3Cl)NC(=O)C4)CC2)cc1,–,1.83 µM [inhibitor] (active) and 5.17 µM [inhibitor] (active)
Clc1ncc(C#Cc2ccccc2)c2ncncc12,3.9% (inactive),–
COC(=O)c1ccc(C(=O)OC)c(NC(=S)N2CCOCC2)c1,7.39% [at 31.5 µM] (inactive),–
C[C@H](NC(=O)/C(C#N)=C/c1ccc(O)c(O)c1)c1ccccc1,3.9% (inactive),–
Cc1sc(-c2cc3cc(Cl)ccc3oc2=O)nc1-c1ccccc1,6.22% (inactive),–
COc1cc(=O)[nH]c(=O)n1CC(=O)c1ccccc1,1.27% [at 31.5 µM] (inactive),–
CC(=O)c1ccc(N2CCN(S(=O)(=O)c3ccc4c(c3)OCC(=O)N4)CC2)cc1,-10.1% (inactive),–
CC(=O)c1ccc(N2CCN(C(=O)c3ccc4c(c3)CC(=O)N4)CC2)cc1,-2.08% (inactive),–
COc1cccc(S(=O)(=O)N2CCOCC2)c1,-0.379% (inactive),–
CCCN1CNc2c(c(=O)[nH]c(=S)n2CCc2ccc(C)cc2)C1,–,25.1 µM (active)
COc1cccc2cc(-c3nc(-c4ccccc4)c(C)s3)c(=O)oc12,-10.2% (inactive),–
CCC(C)N1CNc2c(c(=O)[nH]c(=S)n2-c2cccc(C)c2)C1 (stereo not given),-1.63% [at 31.5 µM] (inactive),–
CC(C)Cn1c(SCC(=O)N2CCN(S(=O)(=O)c3ccccc3)CC2)nc2ccccc21,-15.3% (inactive),–
Cc1cccn2c(=O)c3cc(C#N)c(=NC(=O)c4cccs4)n(CCCOC(C)C)c3nc12,4.63% [at 31.5 µM] (inactive),–
CCCN1CNc2c(c(=O)[nH]c(=S)n2CCc2ccc(OCC)c(OCC)c2)C1,–,25.1 µM (active)
CCCN1CNc2c(c(=O)[nH]c(=S)n2CCc2c(Cl)cccc2Cl)C1,–,35.5 µM (active)
CC(=O)c1ccc(N2CCN(S(=O)(=O)c3ccc4c(c3)CCC(=O)N4)CC2)cc1,2.9% (inactive),–
O=c1cc(-c2ccccc2)[nH]c2[nH]n(-c3ccccc3)c(=O)c12,3.33% (inactive),–

SMILES,"activity change, both directions",Potency
O=C1Cc2cc(S(=O)(=O)N3CCN(c4ccc(CO)cc4)CC3)ccc2N1,–,25.9 µM [inhibitor] (active)
O=S(=O)(c1ccc2c(c1)C(=NNc1ccccc1)c1cc(S(=O)(=O)N3CCOCC3)ccc1-2)N1CCOCC1,-3.62% (inactive),–
CCc1sc(-c2cc3ccc(O)cc3oc2=O)nc1-c1ccccc1,-3.17% (inactive),–
CCCC1(C)Nc2ccccc2-c2nc3ccccc3n21 (stereo not given),19.2% [at 31.5 µM] (inactive),–
CCNc1ccc(C2(O)C(=O)c3ccccc3C2=O)cc1,-0.766% (inactive),–
COc1ccc(CCn2c(N)cc(=O)[nH]c2=O)cc1OC,-1.76% [at 31.5 µM] (inactive),–
CCN(CC)S(=O)(=O)c1ccc2c(c1)-c1cc(S(=O)(=O)N(CC)CC)ccc1C2=NNC(N)=S,-5.38% (inactive),–
Cc1ccc(-c2nc(-c3cc4cc(Cl)ccc4oc3=O)sc2C)cc1,5.44% (inactive),–
COc1ccc(/C=c2\s/c(=C/C(=O)c3ccc(C)cc3)[nH]c2=O)cc1OC,-4.47% [at 31.5 µM] (inactive),–
COc1ccc(CCn2c3c(c(=O)[nH]c2=O)C(NC(=O)c2cccs2)(C(F)(F)F)C(=O)N3)cc1OC (stereo not given),4.85% [at 31.5 µM] (inactive),–
COc1ccc(CCn2c(=S)[nH]c(=O)c3c(C)cc(C)nc32)cc1OC,-3.35% (inactive),–
C(=C\c1ccc2ccccc2n1)/c1ccc2c(c1)OCO2,16.2% (inactive),–
Cc1csc(-c2cc3ccccc3oc2=O)n1,–,31.6 µM (active)
C(=C\c1nccc2c1[nH]c1ccccc12)/c1ccc2c(c1)OCO2,26.5% (inactive),–
CC(=O)Nc1ccc(S(=O)(=O)N2CCN(c3ccc(C(C)=O)cc3)CC2)cc1,-0.437% (inactive),–
CCC(C)Nc1nc(-c2cccc(OC)c2O)nc2ccccc12 (stereo not given),2.75% (inactive),–
CCc1ccc(N=CC23c4ccccc4C(c4ccccc42)C2C(=O)N(c4ccc(OC)cc4)C(=O)C23)cc1 (stereo not given),2.73% [at 31.5 µM] (inactive),–
C(=C/c1nccc2c1[nH]c1ccccc12)/c1ccc2c(c1)OCO2,22.5% (inactive),–
CCCN1CNc2c(c(=O)[nH]c(=S)n2CCc2ccccc2Cl)C1,–,15.8 µM (active)
O=C(Cc1ncc(C(F)(F)F)cc1Cl)NCCc1ccccc1,0.772% [at 31.5 µM] (inactive),–
